Pf growth 48h = Primary qHTS for delayed death inhibitors of the malarial parasite plastid, 48 hour incubation | P. falciparum luciferase growth in erythrocytes, 48 h | Potency, µM (top dose mostly 28.7 µM), most hits filed as inhibitors | 310,000 compounds, 5.9% hits | AID 504832, 2011; active = well fitted inhibition curve with a large enough effect; inconclusive = small, poorly fitted or top-dose-only effect, or another doubt; inactive = no such curve, though single readings can be large or run the other way
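Erythrocytes infected with P. falciparum carrying an integrated firefly luciferase reporter (2% hematocrit, 0.1% parasitemia final) were exposed to compounds in RPMI 1640 with 0.5% Albumax at 37 C, 5% CO2. Growth inhibition was scored as reduced luminescence.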
Shiga toxin inh = A qHTS for Small Molecule Inhibitors of Shiga Toxin; 290,000 compounds, 9.2% hits; AID 2315, 2010; inhibition, % at 38.7 µM; Vero cells, Shiga toxin protein synthesis inhibition reporter; in the data active = inhibition mostly above about 28%, no sharp cut-off; inactive = mostly below about 43%
NS1 function inh = qHTS Assay for Inhibitors of Influenza NS1 Protein Function | Potency, µM (titrated, usually from 46.1 µM) | 270,000 compounds, 0.4% hits; also: actives are rising curves; nearly all actives have a fitted effect of over 50% in size
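In this qHTS, NS1 from influenza A is expressed in budding yeast, where it slows growth. Cells are switched from glucose to 2% galactose medium (pH 6.0, -URA), treated with compound, and growth recovery is read at OD600.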
CHX counter = Cycloheximide Counterscreen for Small Molecule Inhibitors of Shiga Toxin. cell reporter, cycloheximide protein synthesis inhibition counterscreen. max response, %. 300,000 compounds, 12% hits. AID 2314, 2010; in the data active = max response mostly above about 13%, no sharp cut-off; inactive = mostly below about 14%; also: read at 38.3 µM for the half of the compounds with a filed dose
Pf growth 96h = Primary qHTS for delayed death inhibitors of the malarial parasite plastid, 96 hour incubation; 320,000 compounds, 6.9% hits; P. falciparum luciferase reporter growth, 96 h; Potency, µM (titrated, usually from 28.7 µM), hits mostly inhibitors; AID 504834, 2011; active = well fitted inhibition curve with a large enough effect; inconclusive = small, poorly fitted or top-dose-only effect, or another doubt; inactive = no such curve, though single readings can be large or run the other way
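Delayed-death screen, second-generation endpoint: infected erythrocytes, 2% hematocrit, 0.05% parasitemia final; 96 hours at 37 C, 5% CO2; luciferase detection reagent; luminescence decrease equals reduced growth.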
SARS PLpro yeast = qHTS of Yeast-based Assay for SARS-CoV PLP; AID 485353, 2010; Potency, µM (highest dose often 32.9 µM), actives largely listed as activators; S. cerevisiae expressing SARS-CoV PLpro, growth rescue; 330,000 compounds, 0.19% hits; also: nearly all actives have a fitted effect of over 55% in size
Each line names hits and unclear results; the compound was inactive in the other large screens; ! = a repeat was not active. This is a sample that favours compounds with a hit; in the whole collection about 21% have one here. Unless noted, calls follow the shape of the full dose curve.

O=C(NCCc1ccccn1)c1n[nH]c(=O)c2ccccc12	Pf growth 96h 13.1µM
Cc1ccc2cc(CCNC(=O)C(=O)c3c[nH]c4ccccc34)c(=O)[nH]c2c1	Pf growth 48h 9.3µM, Pf growth 96h inconclusive
CCc1noc(C)c1C(=O)N1CCCSC1=Nc1ccccc1C(C)C	Pf growth 48h 14.7µM, Pf growth 96h 6.57µM (no result: Shiga toxin inh, NS1 function inh, CHX counter)
CCOc1ccccc1CN1CCNC(=O)C1CC(=O)NCc1ccccn1 (stereo not given)	Pf growth 48h inconclusive, Pf growth 96h inconclusive
c1csc(-c2noc(CN3CCN4CCCC4C3)n2)c1 (stereo not given)	Shiga toxin inh 47, CHX counter 21, Pf growth 96h inconclusive
Cc1cccc(NC(=O)c2cc(S(=O)(=O)N3CCCCC3)ccc2Cl)n1	Pf growth 48h 9.3µM, Pf growth 96h inconclusive (no result: Shiga toxin inh, NS1 function inh, CHX counter)
CCn1c(C(C)NC(=O)c2ccc(OC)c(OC)c2)nc2ccccc21 (stereo not given)	Shiga toxin inh 70, CHX counter 18, Pf growth 96h inconclusive
CCOc1ccc2c(ccc(/C=C\c3cc(C)c4cccnc4c3O)[n+]2C)c1	none (no result: Pf growth 48h, Shiga toxin inh, CHX counter, Pf growth 96h, SARS PLpro yeast)
CCN(CC)C(=O)CSc1nnc(-c2c[nH]c3ccccc23)o1	Pf growth 48h inconclusive, CHX counter 40.1, Pf growth 96h 0.465µM (no result: Shiga toxin inh)
O=C(Nc1ccc(C(=O)NCCCN2CCN(c3ccc(F)cc3)CC2)cc1)C1=CSCCO1	Pf growth 48h inconclusive, Pf growth 96h 12µM
COc1ccc(NC(=O)c2cnc3sccn3c2=O)cc1	Shiga toxin inh 43, CHX counter 27
COc1ccc(-c2cnc3n2CCCCC3)cc1	none
Cc1cc(N2CCCCC2)nc2ccc(NC(=O)CCC(=O)NCCC(C)C)cc12	Shiga toxin inh 49.3, CHX counter 35.3, Pf growth 96h inconclusive (no result: Pf growth 48h)
CN1CCN(C(=S)NCCc2ccccc2)CC1	CHX counter 35
CC(C)(C)CN1CCNC(=O)C1CC(=O)N1CCN(c2ccccc2)CC1 (stereo not given)	none
Cc1ccccc1C(=O)Nc1nnc(SCC(=O)NCc2ccco2)s1	Shiga toxin inh 71.9, CHX counter 20.8
COC(=O)C(Cc1c[nH]c2ccccc12)NC(=O)CNC(C)=O (stereo not given)	none (no result: Pf growth 48h)
Cc1cccc(C(=O)OCC(=O)NCCCc2ccccc2)c1O	none (no result: Pf growth 48h)
CCN1CCN(C(=S)NC(CC(=O)c2ccccc2)c2ccccc2)CC1 (stereo not given)	Pf growth 96h inconclusive
CCC(=O)Nc1nonc1-c1nc2ccccc2n1Cc1cccc2ccccc12	Pf growth 48h inconclusive, Pf growth 96h 5.2µM
C=CCNC(=S)N/N=C1\CCS(=O)(=O)c2ccccc21	none
O=C(NCc1ccc(Cl)cc1)c1ccc(-c2ccccc2C(F)(F)F)o1	none
O=C(Nc1cnn(Cc2ccc(F)cc2)c1)c1cc(-c2cccs2)on1	Pf growth 96h inconclusive (no result: Pf growth 48h)
O=C(c1nc2ccccc2s1)N1CCN(c2ccccn2)CC1	Shiga toxin inh 29, CHX counter 21
COc1ccccc1NC(=O)CCn1cnc2ccccc2c1=O	none (no result: Shiga toxin inh, NS1 function inh, CHX counter)
O=C(CC1CC2CCC1C2)N1CCN(S(=O)(=O)c2ccccc2[N+](=O)[O-])CC1 (stereo not given)	Pf growth 48h inconclusive, Pf growth 96h 10µM (no result: Shiga toxin inh, NS1 function inh, CHX counter)
COc1ccc2nc(/C=N/NC(=O)[C@H](C)NC(=O)OC(C)(C)C)ccc2c1	Shiga toxin inh active, CHX counter 16
COc1ccc(OCCn2c(=N)n(CCO)c3ccccc32)cc1	none (no result: Pf growth 96h)
CCCn1ncc(CN2CCCC(C(=O)c3cccc(OC(C)C)c3)C2)c1C (stereo not given)	Pf growth 48h 13µM, Pf growth 96h 12µM
Cc1c(O)c(=O)ccn1Cc1ccccc1	NS1 function inh inconclusive, Pf growth 96h inconclusive, SARS PLpro yeast 10µM
CC(C)c1ccc(NC(=S)NC2CCN(Cc3ccccc3)CC2)cc1	Pf growth 48h 10µM, Pf growth 96h inconclusive
CC(=O)c1c(C)[nH]c(C(=O)Nc2ccc3c(c2)OCCO3)c1C	Shiga toxin inh 99, CHX counter 38
O=C(NCc1ccc(-c2csnn2)cc1)C1CC1	none
CC(=O)Nc1ccc(C(=O)Nc2ccc3c(c2)OCO3)cc1	Shiga toxin inh 57, CHX counter 18, Pf growth 96h 2.3µM
CCc1ccccc1NC(=O)c1cc(-c2cccc(O)c2)on1	CHX counter 20 (no result: Pf growth 48h)
O=C(CN1C(=O)COc2ccc(S(=O)(=O)N3CCOCC3)cc21)NCc1ccccn1	none
CC(=O)C1=C(C)Nc2ncnn2C1c1ccccc1 (stereo not given)	Pf growth 96h 0.329µM
Fc1ccccc1NC(=S)Nn1cnnc1	none
Cc1nc(Sc2ccc(Cl)cc2)c(C#N)c(C)c1[N+](=O)[O-]	Pf growth 48h inconclusive, Pf growth 96h 11.7µM
Cc1ccc(OCCNC(=O)CCC(=O)N2CCOCC2)cc1	none (no result: Shiga toxin inh, NS1 function inh, CHX counter)
O=C(CN1C(=O)NC2(CCSC2)C1=O)NCc1ccccc1 (stereo not given)	none
O=C(CNC(=O)c1ccc(Cl)cc1Cl)OCc1nc2ccccc2s1	none
Cc1ccc(S(=O)(=O)c2cc3c(=O)n4ccccc4nc3n(C3CCCC3)c2=N)cc1	Pf growth 48h 5.22µM
COc1cc(/C=N/NC(=O)/C(=C\c2ccc3c(c2)OCO3)NC(=O)c2ccccc2)ccc1O	Pf growth 96h inconclusive
C=C(C)COc1ccc(-c2ncncc2-c2ccccc2)c(O)c1	Pf growth 48h 9.3µM, Pf growth 96h 13µM
O=C(N/N=C/c1cccnc1)c1cccc(NC(=O)c2ccc(Cl)cc2)c1	Pf growth 48h inconclusive
CCOC(=O)c1c(-c2ccccc2)csc1NC(=O)CSc1nncs1	Pf growth 48h 9.3µM, Pf growth 96h inconclusive
Cc1sc(NC(=O)CSc2nnc(-c3ccccc3)o2)c(C#N)c1C	Shiga toxin inh 58, CHX counter 33
COc1ccccc1CNC(=O)CCS(=O)(=O)c1cccc2nonc12	none (no result: Pf growth 48h, Pf growth 96h)
O=C(Nc1nc(-c2ccccn2)cs1)c1ccco1	Pf growth 48h inconclusive, Shiga toxin inh 89, CHX counter 54, Pf growth 96h inconclusive (no result: NS1 function inh)
CC(C)CN(C(=O)c1ccc(S(=O)(=O)N2CCOCC2)cc1)C1CCS(=O)(=O)C1 (stereo not given)	none (no result: Shiga toxin inh, NS1 function inh, CHX counter)
O=C(CSc1nnc(NC(=O)c2c(F)cccc2F)s1)NCc1ccc(F)cc1	none (no result: Shiga toxin inh, NS1 function inh, CHX counter)
CCOC(=O)c1oc2ccccc2c1NC(=O)c1ccc2c(c1)OCO2	Pf growth 96h 13.1µM
CCc1cc2c(=O)c(Oc3ccccc3F)c(C)oc2c(CN(C)C)c1O	Pf growth 48h 8.28µM
O=C(c1ccc(Cl)s1)N1CCN(S(=O)(=O)c2ccc(Cl)cc2)CC1	none (no result: Pf growth 48h, Shiga toxin inh, NS1 function inh, CHX counter, Pf growth 96h)
CC(C)(CC(=O)N1CCN(c2ccc(Cl)cc2)CC1)CC1=NS(=O)(=O)c2ccccc2N1	Pf growth 48h 9.3µM
O=[N+]([O-])c1cc(Cl)ccc1NCCNS(=O)(=O)c1ccccc1	Shiga toxin inh 36, CHX counter 19, Pf growth 96h inconclusive
